Data published in the supplement of paper PMC10849652.
Targets with a hit are over-represented here; the source holds about 8,800 in all. About 0.5% of all pairs of compound and target were hits.

What was measured:
Assay in all cases: log2 fold change, soluble protein after heating vs DMSO (PISA); higher = thermal stabilisation; K562 lysate, 10 uM; active = over 0.2 and 3.5 SD of the protein, either way, in both replicates (recomputed)
[1] = compound: C#Cc1cccc(Nc2ncnc3cc(OCCOC)c(OCCOC)cc23)c1 [erlotinib]
Outline: (§1)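 Log-two fold change in thermal stability relative to solvent controls is reported from duplicates. For each sample, crude K562 extract from dounce-homogenised pellets in PBS pH 7.4 with 1 mM MgCl2, at 1 mg/mL protein, was treated with 10 μM compound for 30 min. Aliquots heated for 3 min across 48°C-58°C were pooled, brought to 0.5% NP-40 at 4°C and cleared at 21,000xg for 90 min. The supernatant was quantified by TMTpro 16plex LC-MS/MS with channel sums equalised.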

[2] = compound: C/C(=N\NC(=O)C1=CC(=CC=C1)S(=O)(=O)N2CCOCC2)/C3=C(C=CC(=C3)Cl)O
Outline: as §1

[3] = compound: C1=CC(=CC=C1C2=NC3=C(N2)C=C(C=C3)C(=O)N)OC4=CC=C(C=C4)Cl
Outline: as §1

[4] = compound: C1=CC2=C(C=CC(=C2)/C=C\3/C(=O)NC(=NCC4=CC=CS4)S3)N=C1
Outline: as §1

[5] = compound: C1=CC2=NC=CN=C2C=C1/C=C/3\C(=O)NC(=O)S3
Outline: as §1

[6] = compound: C1=CC=C(C=C1)C2=NC(=C(N2)C3=CC=NC=C3)C4=CC(=C(C=C4)Cl)O
Outline: as §1

[7] = compound: C1=CC=C2C(=C1)C3=NNC4=CC=CC(=C43)C2=O
Outline: as §1

[8] = compound: C1CCN(C1)C(=O)NC2=CC=CC(=C2)NC3=NC=C(C(=N3)NCCC4=CN=CN4)Br
Outline: as §1

[9] = compound: C1CN(CCC1(CC2=CC=C(C=C2)Cl)N)C3=NC=NC4=C3C=CN4
Outline: as §1

[10] = compound: C1COCCN1CCN2C3=CC=CC=C3N=C2NC(=O)C4=CC(=CC=C4)[N+](=O)[O-] [IRAK-1-4 Inhibitor I]
Outline: as §1

[11] = compound: C=CC(=O)N1CCC[C@@H](n2nc(-c3ccc(Oc4ccccc4)cc3)c3c(N)ncnc32)C1 [ibrutinib]
Outline: as §1

[12] = compound: CC(C)(C)Cn1c(N)nc2ccc(-c3[nH]c(C(C)(C)C)nc3-c3ccc(F)cc3)nc21 [ralimetinib]
Outline: as §1

[13] = compound: CC(C)(O)CC(=O)NCCn1ccc2ncnc(Nc3ccc(Oc4cccc(C(F)(F)F)c4)c(Cl)c3)c21
Outline: as §1

[14] = compound: CC(C)C1=C2N=C(C=C(N2N=C1)NCC3=CC=CC=C3)NCCCCCCN
Outline: as §1

[15] = compound: CC1=C(C(CC(=O)N1)C2=CC=C(C=C2)C(F)(F)F)C(=O)NC3=C(C=C4C(=C3)C=NN4)F
Outline: as §1

[16] = compound: CC1=C(C2=C(C=C1)C(=O)C3=CC=CC=C3N2CCCN)C
Outline: as §1

[17] = compound: CC1=C(C=C(C=C1)NC(=O)C2=CC(=CC=C2)C(C)(C)C#N)NC3=CC4=C(C=C3)N=CN(C4=O)C
Outline: as §1

[18] = compound: CC1=C(C=C(C=C1)NC(=O)C2=CC(=CC=C2)N(C)C)NC(=O)C3=CC=C(C=C3)O
Outline: as §1

[19] = compound: CC(=O)c1cnc2ccc(-c3cc(Cl)c(O)c(Cl)c3)nc2c1N[C@H]1CC[C@H](CN(C)C)CC1
Outline: as §1

[20] = compound: CC1=CC=C(C=C1)SC2=C3C=C(SC3=CN=C2)C(=O)N
Outline: as §1

Measured: log2 fold change

RECQL4 (UniProt O94761)
inactive: [1] -0.041 | [2] 0.023 | [3] -0.025 | [4] 0.195 | [5] -0.081 | [6] 0.018 | [7] -0.039 | [8] -0.035 | [9] 0.013 | [10] 0.015 | [11] 0.016 | [12] -0.034 | [13] -0.06 | [14] 0.039 | [15] -0.017 | [16] 0.076 | [17] 0 | [18] 0.044

RPL27 (UniProt P61353)
inactive: [1] 0.002 | [2] -0.02 | [3] -0.04 | [4] -0.033 | [5] 0.011 | [6] 0.011 | [7] 0.03 | [8] 0.052 | [9] -0.014 | [10] -0.014 | [11] 0.037 | [19] -0.014 | [12] -0.025 | [13] -0.018 | [14] -0.01 | [15] -0.067 | [16] -0.051 | [17] 0 | [18] -0.01 | [20] 0.014

RFWD3 (UniProt Q6PCD5)
Sequence of UniProt Q6PCD5 (Q6PCD5 whole entry, looked up): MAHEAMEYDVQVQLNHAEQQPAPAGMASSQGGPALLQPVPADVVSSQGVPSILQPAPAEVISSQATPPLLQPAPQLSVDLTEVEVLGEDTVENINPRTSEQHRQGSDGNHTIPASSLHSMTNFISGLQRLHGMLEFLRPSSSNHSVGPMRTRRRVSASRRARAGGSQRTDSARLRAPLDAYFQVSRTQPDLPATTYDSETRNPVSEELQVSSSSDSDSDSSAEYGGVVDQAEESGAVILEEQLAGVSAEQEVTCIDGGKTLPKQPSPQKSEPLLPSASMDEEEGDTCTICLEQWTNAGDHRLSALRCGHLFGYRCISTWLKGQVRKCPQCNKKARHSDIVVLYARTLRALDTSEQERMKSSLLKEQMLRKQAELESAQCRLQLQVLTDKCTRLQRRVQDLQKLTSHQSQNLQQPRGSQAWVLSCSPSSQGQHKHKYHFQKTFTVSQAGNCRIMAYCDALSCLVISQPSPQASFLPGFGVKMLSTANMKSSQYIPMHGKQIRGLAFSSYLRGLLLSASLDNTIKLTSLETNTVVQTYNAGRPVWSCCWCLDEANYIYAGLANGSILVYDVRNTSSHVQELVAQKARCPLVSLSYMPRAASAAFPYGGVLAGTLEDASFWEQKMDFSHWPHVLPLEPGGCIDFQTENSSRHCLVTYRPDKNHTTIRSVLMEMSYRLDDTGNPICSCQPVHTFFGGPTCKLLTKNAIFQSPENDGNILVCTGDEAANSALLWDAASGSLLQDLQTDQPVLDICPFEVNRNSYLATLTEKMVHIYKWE
inactive: [1] -0.12 | [2] 0.005 | [3] 0.048 | [4] -0.061 | [5] 0.062 | [6] 0.029 | [7] -0.039 | [8] -0.086 | [9] 0.053 | [10] 0.054 | [11] -0.001 | [12] 0.039 | [13] -0.059 | [14] 0.066 | [15] 0.059 | [16] -0.06 | [17] 0.087 | [18] -0.007

RCOR1 (UniProt Q9UKL0)
inactive: [1] -0.023 | [2] 0.065 | [3] -0.004 | [4] -0.053 | [5] -0.051 | [6] 0.005 | [7] -0.035 | [8] -0.008 | [9] 0.017 | [10] 0.003 | [11] 0.016 | [19] -0.001 | [12] 0.023 | [13] -0.028 | [14] 0.264 | [15] 0 | [16] 0.013 | [17] -0.049 | [18] 0.02 | [20] 0.021

RAP1B (UniProt F5GZG1)
inactive: [1] -0.028 | [2] 0.332 | [3] 0.101 | [4] -0.048 | [5] -0.206 | [7] -0.08 | [8] -0.081 | [9] 0.04 | [11] 0.01 | [19] -0.021 | [14] 0.061 | [15] 0.036 | [16] 0.019 | [17] -0.124 | [20] 0.117

SCO2 (UniProt O43819)
Sequence of UniProt O43819 (O43819 whole entry, looked up): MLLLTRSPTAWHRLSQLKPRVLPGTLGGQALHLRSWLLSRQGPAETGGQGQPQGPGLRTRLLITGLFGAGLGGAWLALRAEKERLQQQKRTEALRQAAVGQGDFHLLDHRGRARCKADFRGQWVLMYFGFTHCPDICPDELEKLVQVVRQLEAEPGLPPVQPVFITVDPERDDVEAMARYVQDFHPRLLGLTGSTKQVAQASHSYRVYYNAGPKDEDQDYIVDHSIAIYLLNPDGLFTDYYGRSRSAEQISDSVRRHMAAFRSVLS
inactive: [1] 0.055 | [2] -0.09 | [3] 0.057 | [4] 0.023 | [5] -0.017 | [6] 0.085 | [7] 0.035 | [8] 0.014 | [9] 0.041 | [10] -0.015 | [11] -0.021 | [19] -0.065 | [12] -0.02 | [13] -0.142 | [14] 0 | [15] -0.258 | [16] -0.009 | [17] 0.017 | [18] 0.01 | [20] -0.117

SASS6 (UniProt Q6UVJ0)
Sequence of UniProt Q6UVJ0 (Q6UVJ0 whole entry, looked up): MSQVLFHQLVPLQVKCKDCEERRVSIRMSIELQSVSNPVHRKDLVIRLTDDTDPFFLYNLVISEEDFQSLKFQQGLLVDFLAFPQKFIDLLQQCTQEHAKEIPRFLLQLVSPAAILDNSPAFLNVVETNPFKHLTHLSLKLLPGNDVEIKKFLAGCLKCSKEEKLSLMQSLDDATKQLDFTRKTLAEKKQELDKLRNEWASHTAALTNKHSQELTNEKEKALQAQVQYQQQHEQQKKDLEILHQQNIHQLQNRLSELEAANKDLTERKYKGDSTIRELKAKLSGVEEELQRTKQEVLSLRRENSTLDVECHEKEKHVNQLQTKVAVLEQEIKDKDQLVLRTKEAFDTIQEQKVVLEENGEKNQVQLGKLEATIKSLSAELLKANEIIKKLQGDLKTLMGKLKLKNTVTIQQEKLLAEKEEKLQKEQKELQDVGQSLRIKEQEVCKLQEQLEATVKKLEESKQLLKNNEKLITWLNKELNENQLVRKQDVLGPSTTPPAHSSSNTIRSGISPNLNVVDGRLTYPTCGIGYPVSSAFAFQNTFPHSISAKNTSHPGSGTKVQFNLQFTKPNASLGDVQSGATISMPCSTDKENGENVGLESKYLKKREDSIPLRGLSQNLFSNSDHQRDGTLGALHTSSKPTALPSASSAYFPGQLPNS
inactive: [1] 0.024 | [2] 0.016 | [3] 0.028 | [4] -0.019 | [5] -0.009 | [6] 0.015 | [7] -0.023 | [8] -0.012 | [9] 0 | [10] -0.021 | [11] -0.006 | [19] 0.023 | [12] -0.006 | [13] -0.056 | [14] -0.017 | [15] 0.024 | [16] 0.007 | [17] 0.015 | [18] 0.001 | [20] -0.021

RBM5 (UniProt P52756)
Sequence of UniProt P52756 (P52756 whole entry, looked up): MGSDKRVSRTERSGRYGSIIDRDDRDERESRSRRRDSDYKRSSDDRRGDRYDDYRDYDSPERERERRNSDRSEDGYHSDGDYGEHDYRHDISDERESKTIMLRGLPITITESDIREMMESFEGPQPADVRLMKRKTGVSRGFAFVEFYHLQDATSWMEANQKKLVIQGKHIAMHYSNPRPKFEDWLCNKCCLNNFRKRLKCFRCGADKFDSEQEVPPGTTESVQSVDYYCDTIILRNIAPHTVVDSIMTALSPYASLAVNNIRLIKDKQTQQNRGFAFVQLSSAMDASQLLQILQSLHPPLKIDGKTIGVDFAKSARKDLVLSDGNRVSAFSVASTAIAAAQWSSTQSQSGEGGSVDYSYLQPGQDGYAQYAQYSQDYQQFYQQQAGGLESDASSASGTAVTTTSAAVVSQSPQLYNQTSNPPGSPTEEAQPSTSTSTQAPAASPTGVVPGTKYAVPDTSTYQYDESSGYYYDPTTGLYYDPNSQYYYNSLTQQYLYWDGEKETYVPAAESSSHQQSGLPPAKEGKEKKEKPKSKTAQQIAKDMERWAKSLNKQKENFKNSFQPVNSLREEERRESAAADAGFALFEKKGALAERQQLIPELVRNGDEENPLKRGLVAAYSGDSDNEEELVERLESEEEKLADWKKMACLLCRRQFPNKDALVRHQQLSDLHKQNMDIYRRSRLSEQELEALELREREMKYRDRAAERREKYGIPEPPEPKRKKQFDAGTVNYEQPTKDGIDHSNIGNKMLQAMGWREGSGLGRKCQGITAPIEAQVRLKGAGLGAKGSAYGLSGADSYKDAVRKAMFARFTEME
inactive: [1] 0.095 | [2] -0.042 | [3] 0.054 | [4] 0.006 | [5] -0.006 | [6] 0.015 | [7] -0.121 | [8] -0.021 | [9] -0.001 | [10] -0.023 | [11] -0.017 | [19] 0.03 | [12] 0.004 | [13] 0.042 | [14] -0.141 | [15] -0.004 | [16] 0.065 | [17] 0.035 | [18] -0.007 | [20] -0.06

RTTN (UniProt Q86VV8)
Sequence of UniProt Q86VV8 (Q86VV8 whole entry, looked up): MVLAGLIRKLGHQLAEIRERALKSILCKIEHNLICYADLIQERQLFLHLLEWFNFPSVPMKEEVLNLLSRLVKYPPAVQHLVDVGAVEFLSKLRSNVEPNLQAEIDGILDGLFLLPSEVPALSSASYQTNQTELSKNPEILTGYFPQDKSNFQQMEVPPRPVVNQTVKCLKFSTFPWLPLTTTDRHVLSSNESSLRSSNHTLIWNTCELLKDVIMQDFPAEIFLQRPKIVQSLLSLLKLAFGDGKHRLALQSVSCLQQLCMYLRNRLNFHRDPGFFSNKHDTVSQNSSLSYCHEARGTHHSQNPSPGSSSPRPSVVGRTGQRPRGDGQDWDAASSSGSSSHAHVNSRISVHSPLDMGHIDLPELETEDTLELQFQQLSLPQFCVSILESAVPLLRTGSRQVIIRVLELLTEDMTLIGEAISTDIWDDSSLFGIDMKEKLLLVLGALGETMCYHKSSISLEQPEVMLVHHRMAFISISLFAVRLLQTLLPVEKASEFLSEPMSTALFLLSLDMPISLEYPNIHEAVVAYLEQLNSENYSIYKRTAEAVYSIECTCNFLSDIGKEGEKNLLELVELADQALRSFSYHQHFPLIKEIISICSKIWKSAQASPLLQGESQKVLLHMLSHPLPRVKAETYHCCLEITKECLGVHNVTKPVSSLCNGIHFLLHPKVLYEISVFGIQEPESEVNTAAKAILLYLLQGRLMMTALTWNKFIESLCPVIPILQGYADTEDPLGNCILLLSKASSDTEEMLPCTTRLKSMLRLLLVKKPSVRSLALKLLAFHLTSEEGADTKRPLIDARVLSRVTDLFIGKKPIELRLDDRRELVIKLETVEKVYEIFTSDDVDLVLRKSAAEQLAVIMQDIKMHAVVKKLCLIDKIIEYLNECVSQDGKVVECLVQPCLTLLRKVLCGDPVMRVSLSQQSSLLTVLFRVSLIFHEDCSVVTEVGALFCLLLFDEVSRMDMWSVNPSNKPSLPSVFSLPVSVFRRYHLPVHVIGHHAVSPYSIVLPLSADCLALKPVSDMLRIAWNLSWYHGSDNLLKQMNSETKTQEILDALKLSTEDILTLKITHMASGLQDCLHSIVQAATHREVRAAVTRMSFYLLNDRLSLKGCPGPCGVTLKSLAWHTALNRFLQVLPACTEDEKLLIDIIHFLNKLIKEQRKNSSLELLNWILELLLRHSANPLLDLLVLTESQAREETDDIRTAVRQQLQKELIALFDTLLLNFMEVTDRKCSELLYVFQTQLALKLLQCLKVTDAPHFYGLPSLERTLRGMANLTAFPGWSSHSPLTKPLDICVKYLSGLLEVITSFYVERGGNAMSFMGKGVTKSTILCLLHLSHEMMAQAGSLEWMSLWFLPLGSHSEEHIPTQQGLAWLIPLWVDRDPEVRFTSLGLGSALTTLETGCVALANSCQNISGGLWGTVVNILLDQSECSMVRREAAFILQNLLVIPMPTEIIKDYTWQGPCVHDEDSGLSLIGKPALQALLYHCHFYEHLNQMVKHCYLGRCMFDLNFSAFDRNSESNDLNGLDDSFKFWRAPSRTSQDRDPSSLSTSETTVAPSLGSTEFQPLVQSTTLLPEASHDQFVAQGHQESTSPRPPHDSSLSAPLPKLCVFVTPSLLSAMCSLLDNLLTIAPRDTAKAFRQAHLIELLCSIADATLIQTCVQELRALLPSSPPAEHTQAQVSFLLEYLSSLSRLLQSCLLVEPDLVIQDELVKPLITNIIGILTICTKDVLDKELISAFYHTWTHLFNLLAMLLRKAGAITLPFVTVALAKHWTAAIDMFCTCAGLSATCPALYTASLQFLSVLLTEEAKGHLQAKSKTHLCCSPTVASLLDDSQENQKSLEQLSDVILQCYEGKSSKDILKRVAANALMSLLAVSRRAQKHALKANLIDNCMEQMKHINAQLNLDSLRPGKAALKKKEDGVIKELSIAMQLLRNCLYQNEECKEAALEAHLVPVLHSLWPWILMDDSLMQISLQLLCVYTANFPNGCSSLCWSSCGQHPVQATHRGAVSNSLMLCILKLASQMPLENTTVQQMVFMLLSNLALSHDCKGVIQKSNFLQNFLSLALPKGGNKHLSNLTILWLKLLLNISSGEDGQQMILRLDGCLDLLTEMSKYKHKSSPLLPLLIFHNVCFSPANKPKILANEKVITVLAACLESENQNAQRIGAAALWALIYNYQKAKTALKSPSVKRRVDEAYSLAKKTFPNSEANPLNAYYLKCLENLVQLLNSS
inactive: [1] -0.002 | [2] -0.196 | [3] -0.123 | [4] -0.103 | [5] 0.045 | [6] -0.043 | [7] -0.056 | [8] 0.14 | [9] 0.036 | [10] 0.098 | [11] 0.095 | [19] 0.155 | [12] 0.145 | [13] -0.137 | [14] 0.379 | [15] -0.053 | [16] 0.015 | [18] -0.004 | [20] 0.112

RNF213, A0A0A0MTC1
inactive: [1] 0.041 | [2] 0.004 | [3] 0 | [4] 0.042 | [5] 0.015 | [6] 0.021 | [7] -0.045 | [8] -0.005 | [9] 0.047 | [10] 0.025 | [11] 0.015 | [19] 0.006 | [12] -0.001 | [13] -0.014 | [14] 0.007 | [15] 0.014 | [16] 0.008 | [17] 0.014 | [18] 0.042 | [20] 0.022
